Test [1] in a line: compounds binding Alexa647 anti-His antibody – biochemical, small-molecule microarray, 635 nm fluorescence, artefact control for SMM control protein annotation, primary screen (AID 1128).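 Also: score merges feature fluorescence with signal-to-noise for each printed compound spot.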 To be noted: higher = more signal.
The test system of test [2] is Human papillomavirus type 1a E7 protein (residues 1-88). Nature of the test: HPV1a E7 small-molecule binders, primary screen, biochemical, small-molecule microarray, residues 1-88, 635 nm (AID 1129). The note with it: small-molecule microarray binding, fluorescence 635 nm; higher = more signal.
The target in test [3] is Focal adhesion kinase 1 (Homo sapiens) (UniProt Q05397). Nature of the test: PTK2 protein binding on printed compound slides – biochemical, small-molecule microarray, 635/667 nm fluorescence, BSA, DTT, primary screen (AID 1130).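 Also: composite of spot emission at 667 nm and signal to noise over triplicate slides.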 To be noted: 635 nm fluorescence, higher = more signal.
Focal adhesion kinase 1 (Homo sapiens), sequence (Q05397 whole entry, looked up): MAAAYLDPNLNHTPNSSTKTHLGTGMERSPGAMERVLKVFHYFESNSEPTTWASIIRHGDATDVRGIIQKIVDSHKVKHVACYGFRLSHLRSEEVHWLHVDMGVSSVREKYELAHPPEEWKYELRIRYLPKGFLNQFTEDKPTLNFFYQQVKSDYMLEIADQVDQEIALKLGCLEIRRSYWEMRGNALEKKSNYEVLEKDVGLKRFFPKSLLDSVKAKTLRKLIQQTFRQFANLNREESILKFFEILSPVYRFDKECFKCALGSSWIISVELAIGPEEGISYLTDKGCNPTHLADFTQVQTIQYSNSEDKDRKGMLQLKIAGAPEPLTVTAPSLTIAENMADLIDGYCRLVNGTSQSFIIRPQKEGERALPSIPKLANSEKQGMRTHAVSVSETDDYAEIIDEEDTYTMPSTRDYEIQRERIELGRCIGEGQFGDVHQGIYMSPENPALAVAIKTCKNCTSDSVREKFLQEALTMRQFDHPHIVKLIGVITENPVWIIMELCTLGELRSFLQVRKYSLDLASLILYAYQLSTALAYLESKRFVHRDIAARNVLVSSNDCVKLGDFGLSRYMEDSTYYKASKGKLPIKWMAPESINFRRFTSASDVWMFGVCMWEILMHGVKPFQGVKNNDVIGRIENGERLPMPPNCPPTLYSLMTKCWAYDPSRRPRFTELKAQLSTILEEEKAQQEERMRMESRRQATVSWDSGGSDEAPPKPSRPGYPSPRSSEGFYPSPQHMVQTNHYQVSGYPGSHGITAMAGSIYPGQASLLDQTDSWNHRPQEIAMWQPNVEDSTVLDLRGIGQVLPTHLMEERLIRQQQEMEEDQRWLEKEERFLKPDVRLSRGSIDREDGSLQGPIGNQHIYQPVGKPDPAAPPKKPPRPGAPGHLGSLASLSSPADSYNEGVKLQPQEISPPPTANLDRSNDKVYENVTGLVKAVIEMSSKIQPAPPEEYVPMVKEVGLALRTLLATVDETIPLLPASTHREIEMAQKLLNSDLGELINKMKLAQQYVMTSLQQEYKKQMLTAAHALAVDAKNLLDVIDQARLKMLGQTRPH
The subject of test [4] is Fibrinogen (Alexa647-labelled). Nature of the test: Alexa647-fibrinogen binding to printed small molecules – biochemical, small-molecule microarray, 635/667 nm fluorescence, artefact control for SMM control-protein annotation, profiling panel (AID 1131).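 Also: z-score merges 667 nm fluorescence with per-spot signal-to-noise over triplicate slides.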 The note with it: fibrinogen-A647 binding fluorescence, higher = more signal.
Test [5] has as its target Follistatin (Homo sapiens) (UniProt P19883). Nature of the test: FST protein binding to printed compounds – biochemical, small-molecule microarray, 635/667 nm fluorescence, primary screen (AID 1132). To be noted: 635 nm fluorescence, higher = more signal.
Test [6] deals with Fibroblast growth factor 2 (Homo sapiens) (UniProt P09038). Nature of the test: basic fibroblast growth factor binding to printed compounds – biochemical, small-molecule microarray, 635/667 nm fluorescence, primary screen (AID 1133). To be noted: FGF2, fluorescence 635/667, higher = more signal.
Fibroblast growth factor 2 (Homo sapiens), sequence (P09038 whole entry, looked up): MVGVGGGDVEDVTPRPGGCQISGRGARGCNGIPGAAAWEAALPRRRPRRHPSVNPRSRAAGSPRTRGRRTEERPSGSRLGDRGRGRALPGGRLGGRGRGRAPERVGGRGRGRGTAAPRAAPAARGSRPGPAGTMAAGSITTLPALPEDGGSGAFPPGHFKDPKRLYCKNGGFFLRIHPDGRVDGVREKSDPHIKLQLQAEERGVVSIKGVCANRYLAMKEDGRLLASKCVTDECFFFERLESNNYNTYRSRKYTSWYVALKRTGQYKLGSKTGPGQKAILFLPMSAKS
Test [7] can be described thus: JC-1 mitochondrial potential readout, lung cancer cells – cell-based, A549, JC-1 fluorescence, basal, 24 h, 100 nL, profiling panel (AID 1138).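 Also: A549 lung adenocarcinoma cells under basal conditions with no added stimulus; test concentration not given here.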 The note with it: higher = more signal.
Another test relates to Lefty1. Nature of the test: Lefty1 protein binding to printed compounds – biochemical, small-molecule microarray, 635/667 nm fluorescence, primary screen (AID 1139). To be noted: fluorescence 635/667, higher = more signal.
Test [8] has as its system wheat germ agglutinin (Triticum aestivum), Alexa647-labelled. Nature of the test: Alexa647-WGA lectin binding to printed small molecules – biochemical, small-molecule microarray, 635/667 nm fluorescence, artefact control for SMM control-protein annotation, profiling panel (AID 1140).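 Also: score merges 667 nm feature emission with signal to noise over triplicate slides.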 The note with it: WGA-A647 binding, 635 nm fluorescence, higher = more signal.
For test [9], the target named is Luciferin 4-monooxygenase (Photinus pyralis) (UniProt P08659). Nature of the test: inhibition of purified Photinus pyralis luciferase – biochemical, luminescence, purified enzyme, 2006 set, primary screen (AID 1141).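 Also: cell-free assay with purified firefly luciferase at 100 ng per well in PBS; test concentration not given here.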 To be noted: purified firefly luciferase, SteadyGlo luminescence, 30 min; higher = more signal, called active from +8 up or from −8 down.
Luciferin 4-monooxygenase (Photinus pyralis), sequence (P08659 whole entry, looked up): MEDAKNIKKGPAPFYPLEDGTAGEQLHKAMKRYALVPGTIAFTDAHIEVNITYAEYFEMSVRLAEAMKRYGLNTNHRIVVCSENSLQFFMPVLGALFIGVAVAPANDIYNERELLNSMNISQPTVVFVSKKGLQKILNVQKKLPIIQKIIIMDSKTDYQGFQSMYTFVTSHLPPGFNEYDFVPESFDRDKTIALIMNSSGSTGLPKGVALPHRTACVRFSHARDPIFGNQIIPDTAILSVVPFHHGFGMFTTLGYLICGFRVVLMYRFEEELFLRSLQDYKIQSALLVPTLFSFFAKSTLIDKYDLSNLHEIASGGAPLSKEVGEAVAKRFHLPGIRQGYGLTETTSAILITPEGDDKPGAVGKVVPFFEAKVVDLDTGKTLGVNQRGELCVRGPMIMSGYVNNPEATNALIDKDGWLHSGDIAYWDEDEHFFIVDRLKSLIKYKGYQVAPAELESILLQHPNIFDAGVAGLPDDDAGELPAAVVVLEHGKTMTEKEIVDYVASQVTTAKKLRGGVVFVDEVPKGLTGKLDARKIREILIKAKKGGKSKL
The subject of test [10] is Wnt5a (protein binding on small-molecule microarray). Nature of the test: small molecules binding Wnt5a protein – biophysical, small-molecule microarray, 635/667 nm fluorescence, primary screen (AID 1142).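 Also: fluorescence read at 667 nm with signal to noise per printed feature.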 The note with it: 635 nm fluorescence, higher = more signal.
Test [11] is described as follows: ATP-based viability of Huh7 replicon cells – cell-based, CellTiter-Glo luminescence, basal, 48 h, cytotoxicity control for HCV replication inhibitor project, primary screen (AID 1143).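 Also: Huh7 hepatoma cells carrying a hepatitis C replication reporter with no stimulus; test concentration not given here.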 The note with it: higher = more signal, called active from +8 up or from −8 down. In general terms: A replicon is a self-replicating genome or part of one, used to study replication in cells.

A short description of test [12]: Pseudomonas biofilm growth suppression – PAO1 strain, BacTiter-Glo luminescence, LB-PBS, primary screen (AID 1144). To be noted: P. aeruginosa PAO1 biofilm, 12 h, higher = more signal.
The nature of test [13]: basal CRE-LacZ reporter activity in PC12 – cell-based, unstimulated, primary screen (AID 1145). To be noted: no forskolin, luminescence, 4.5 h, higher = more signal, called active from +8 up or from −8 down.
Test [14] is described as follows: forskolin-driven CRE-LacZ activity in PC12 – cell-based, CRE-LacZ reporter, forskolin-stimulated, primary screen (AID 1146).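 Also: PC12 cells with 6xCRE LacZ reporter stimulated by forskolin 10 µM; beta-galactosidase reporter signal reflecting CREB driven transcription.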 To be noted: luminescence, 4.5 h, higher = more signal, called active from +8 up or from −8 down.
In test [15] the target is Streptavidin (Streptomyces avidinii) (UniProt P22629). Nature of the test: compounds binding control protein streptavidin – biophysical, small-molecule microarray, 635/667 nm fluorescence, artefact control for SMM compound annotation, primary screen (AID 1147).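 Also: signal reflects streptavidin binding to arrayed compounds as a control protein.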 To be noted: higher = more signal.
Streptavidin (Streptomyces avidinii), sequence (P22629 whole entry, looked up): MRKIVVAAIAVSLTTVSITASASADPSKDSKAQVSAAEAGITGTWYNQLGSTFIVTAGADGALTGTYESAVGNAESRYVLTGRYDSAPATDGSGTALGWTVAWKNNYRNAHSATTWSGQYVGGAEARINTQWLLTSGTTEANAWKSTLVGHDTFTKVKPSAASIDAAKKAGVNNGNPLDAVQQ
Test [16] in a line: probe aInhba binding on compound microarray – biochemical, small-molecule microarray, 635/667 nm fluorescence, primary screen (AID 1148).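 Also: score merges 667nm spot fluorescence with signal-to-noise for antibody binding to printed compounds.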 To be noted: higher = more signal.
Test [17] addresses Torsin-1A (Homo sapiens) (UniProt O14656). Nature of the test: TOR1A wild-type binding on microarray – cell lysate, small-molecule microarray, lysate, 635/667 nm, primary screen (AID 1149). The note with it: COS7 hTOR1A-WT lysate, 635 nm fluorescence, higher = more signal.
Test [18] shares this target. Nature of the test: torsin A mutant lysate binding on microarrays – cell lysate, small-molecule microarray, COS7 lysate, 635/667 nm fluorescence, primary screen (AID 1150).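 Also: score pools 667 nm emission and signal to noise measuring lysate protein binding.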 The note with it: COS7 hTOR1A mutant lysate, 635 nm fluorescence, higher = more signal.
The subject of test [19] is Sonic hedgehog protein (Shh). Nature of the test: Sonic hedgehog microarray binding compounds – biochemical, small-molecule microarray, 635/667 nm fluorescence, primary screen (AID 1151).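 Also: Shh protein binding to compounds spotted on small-molecule microarray slides; score combines spot fluorescence intensity with signal-to-noise across triplicate slides.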 The note with it: 635 nm fluorescence, higher = more signal.

Calls of active or inactive are those of the source. Unless noted, no rule for the calls is given here.

Torsin-1A (Homo sapiens), sequence (O14656 whole entry, looked up): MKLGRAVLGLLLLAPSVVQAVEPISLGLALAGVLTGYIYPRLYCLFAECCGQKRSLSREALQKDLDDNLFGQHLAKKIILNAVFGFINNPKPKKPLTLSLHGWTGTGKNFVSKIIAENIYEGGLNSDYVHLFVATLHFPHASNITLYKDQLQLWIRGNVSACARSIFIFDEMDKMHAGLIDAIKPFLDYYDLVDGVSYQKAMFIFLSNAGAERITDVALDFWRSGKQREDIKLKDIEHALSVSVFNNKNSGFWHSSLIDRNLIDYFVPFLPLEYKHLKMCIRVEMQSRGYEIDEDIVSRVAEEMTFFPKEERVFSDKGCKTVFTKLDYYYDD
Follistatin (Homo sapiens), sequence (P19883 whole entry, looked up): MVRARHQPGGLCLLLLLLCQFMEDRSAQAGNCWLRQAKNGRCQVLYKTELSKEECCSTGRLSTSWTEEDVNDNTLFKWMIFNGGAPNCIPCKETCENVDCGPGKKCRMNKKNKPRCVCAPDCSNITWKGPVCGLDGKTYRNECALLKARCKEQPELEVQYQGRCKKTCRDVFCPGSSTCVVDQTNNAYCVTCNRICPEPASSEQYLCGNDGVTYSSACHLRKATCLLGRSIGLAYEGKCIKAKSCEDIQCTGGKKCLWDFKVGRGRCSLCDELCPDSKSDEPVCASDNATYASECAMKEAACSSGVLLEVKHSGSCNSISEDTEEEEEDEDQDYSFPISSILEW

For the compound `CC(C)NC(=O)[C@@H]1c2ccccc2C(=O)N(Cc2ccccc2)[C@H]1c1ccc(CO)cc1`, the composite z-score in [1] was 0.166; in test [2], 0.482; in test [3], 0.512; in [4] it was -0.367; in test [5] it was -0.797; in [6], 0.394. Further, the composite z-score is -1.54 in the test with Lefty1; 0.826 in test [8]; -0.0365 in [10]; -0.501 in [15]; 0.0345 in [16]; -0.124 with Torsin-1A (Homo sapiens) [17]. For the same compound, the composite z-score with Torsin-1A (Homo sapiens) [18] was -0.744; in test [19], 0.495. Further, the z-score in [7] is 0.484; in test [9], 0.413 (inactive); in [11] it was -0.0084 (inactive); in test [12] it was -0.0818 (inactive); in test [13] it was 0.0279 (inactive); in [14] it was 0.669 (inactive).
In the case of `COCCOC(=O)N1C(=O)[C@@]2(c3cc(C#CCCO)ccc31)[C@H](C(=O)NC[C@H](O)c1ccccc1)[C@H]1C(=O)O[C@H](c3ccccc3)[C@H](c3ccccc3)N1[C@@H]2c1ccc(O)cc1`, the composite z-score was 1.69 in test [1]; 0.789 in test [2]; 0.148 in test [3]; -0.134 in [4]; 1.09 in test [5]; 0.837 in test [6]. Further, the composite z-score in the test with Lefty1 is 0.429; in [8] it was 0.363; in [10], 0.0418; in test [15], 0.276; in test [16] it was -0.0136; with Torsin-1A (Homo sapiens) [17], 0.581. Further, the composite z-score with Torsin-1A (Homo sapiens) [18] is 1.12; in test [19] it was 1.79. Besides, the z-score in test [7] was -0.319; in [9], 0.788 (inactive); in test [11], -0.612 (inactive); in [12], -1.16 (inactive); in [13], -1.29 (inactive); in [14] it was -0.201 (inactive).
Regarding `O=C1C[C@@](C(=O)NC2CC2)(c2ccc([N+](=O)[O-])cc2)[C@@H](c2ccc(CO)cc2)N1CC12CC3CC(CC(C3)C1)C2`, the composite z-score in test [1] is 0.294; in [2] it was 0.831; in [3] it was 0.473; in [4], 0.934; in test [5], 1.21; in test [6], 0.0882. Besides, the composite z-score in the test on Lefty1 was 0.427; in test [8], 0.553; in [10], 0.382; in [15] it was 0.465; in [16] it was -0.0736; in the test with Torsin-1A (Homo sapiens) [17], 0.477. Further, the figures for the composite z-score (with Torsin-1A (Homo sapiens) [18]; in [19]) were -0.176 and 0.777, respectively. Also, the z-score in test [7] was 0.0799; in test [9], 1.12 (inactive); in test [11] it was -4.42 (inactive); in test [12], -0.752 (inactive); in test [13], -0.529 (inactive); in test [14], -1.12 (inactive).
Take `COCCOC(=O)N1C(=O)[C@@]2(c3cc(C#CC4=CCCCC4)ccc31)[C@H](C(=O)N1CCc3cc(OC)c(OC)cc3C1)[C@H]1C(=O)O[C@H](c3ccccc3)[C@H](c3ccccc3)N1[C@@H]2c1ccccc1OCCO`: the composite z-score in [1] was -0.13; in test [2] it was 0.487; in [3], -0.106; in [4] it was 0.061; in [5], 1.29; in [6] it was 1.66. In addition, the composite z-score in the test on Lefty1 was 1; in [8], 0.747; in test [10] it was 0.192; in test [15] it was 0.154; in test [16], 0.0939; with Torsin-1A (Homo sapiens) [17], 0.198. The composite z-score is 0.274 with Torsin-1A (Homo sapiens) [18] and 2.05 in test [19]. In addition, the z-score was -1.11 in test [7]; -1.62 (inactive) in [9]; -1.3 (inactive) in [11]; 0.597 (inactive) in test [12]; 0.0736 (inactive) in test [13]; -1.14 (inactive) in [14].

The record behind these values is PubChem BioAssay.
